# In PubChem BioAssay (NCI):
# About 83,000 compounds went through this panel and 20% of them were active in at least one assay; those are over-represented in the sample as a whole.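 Single-concentration screen, 48 h exposure, 96-well plates. Endpoint: percent growth. Below 10 = active.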 Unmarked numbers belong to inactive results. Active and inactive are the calls of the source.
# Assays:
# Assay in all cases: NCI-60 one-dose screen, 48 h (100 = growth as untreated, 0 = no growth, -100 = all killed)
# Conditions in all cases: 10 µM unless noted
# [1] = test system: T-47D breast
# [2] = test system: BT-549 breast
# [3] = test system: MDA-MB-435 melanoma
# [4] = test system: SW-620 colon
# [5] = test system: MCF7 breast
# [6] = test system: HCT-116 colon
# [7] = test system: HCC-2998 colon
# [8] = test system: KM12 colon
Structure (SMILES),growth [1],growth [2],growth [3],growth [4],growth [5],growth [6],growth [7],growth [8]
COc1ccc([C@H]2[C@H](O)C(=O)N2c2cc(OC)c(OC)c(OC)c2)cc1O,75.8%,-9.8% (active),-13.1% (active),17%,8.66% (active),-8.58% (active),19.5%,13.1%
CC(C)=CCc1c2c(c(O)c3c1O[C@]14C(=C[C@@H]5C[C@H]1C(C)(C)O[C@@]4(C/C=C(/C)C(=O)O)C5=O)C3=O)CC(O)C(C)(C)O2 (some centres not stated),-10.2% (active),-14.3% (active),-16% (active),-44.8% (active),-41.4% (active),-69.8% (active),-84.7% (active),-68.9% (active)
c1ccc(-c2n(Cc3ccc4ccccc4c3)c3c4ccccc4c4ccccc4c3[n+]2Cc2ccc3ccccc3c2)cc1,-41.7% (active),-69.9% (active),-85.4% (active),-75.4% (active),-75% (active),-61.6% (active),-90.8% (active),-85.5% (active)
O=C1CSC(=O)N1Cc1cc2ccccc2nc1Cl,92.5%,95.6%,99.3%,103%,92.5%,106%,105%,101%
O=C1c2c(c3c4cc(Br)ccc4[nH]c3c3ccc4ccccc4c23)C(=O)N1CCN1CCNCC1,61.8%,87.6%,92.5%,-58.4% (active),-73.7% (active),11.2%,51.5%,88.6%
COc1ccc(/C=C/C(=O)c2nnn(-c3ccc(Br)cc3)c2C)cc1OC,66.4%,63.9%,61.3%,51.6%,12.9%,5.41% (active),83.7%,66.7%
O=C(NNc1nc2cc(F)c(F)cc2n2cccc12)c1cccnn1,13.7%,32.3%,27.8%,22%,7.41% (active),8.91% (active),49.2%,24.3%
CCOC(=O)c1c(Nc2ccccc2)nn2c(-c3ccc(OC)c(OC)c3)ccnc12,41.3%,112%,69.6%,40.9%,55%,42.7%,52.2%,44.9%
COc1ccc(C2C(C#N)=C(N)Oc3c2sc2ccc(C)cc32)cc1 (configuration not stated),32.7%,26.8%,-26.4% (active),13.9%,19.2%,22.1%,53.2%,24.2%
Cc1nn(-c2ccc(Cl)cc2)c(C)c1N=Nc1ccc2oc(=O)ccc2c1,45.9%,101%,85.4%,94%,78.7%,66.5%,105%,90.3%
COc1cnc2c(c1)C(=O)c1c-2n(CCCNCC2CC2)c(=O)c2cc(F)ccc12,-21.2% (active),-0.964% (active),10%,-29.6% (active),-8.09% (active),-79.7% (active),-41% (active),-8.57% (active)
O=c1oc2ccc(-c3ccc(F)cc3F)cc2c(=O)n1-c1cccc(C(F)(F)F)c1,6.01% (active),3.66% (active),6.94% (active),14.2%,2.43% (active),4.36% (active),16.4%,6.11% (active)
COc1ccccc1N1CCN(C2=NN=C(c3cccc(Cl)c3)c3ccccc3C2)CC1,52.5%,50.5%,-3.46% (active),20.9%,17.4%,7.98% (active),8.13% (active),6.16% (active)
Cc1cc(O)c(=O)cc2c1C[C@H]1CC(C)(C)/C=C/C[C@]3(C)Oc4cc(=O)c(O)cc(C)c4C[C@H]3C[C@H](O)[C@@]1(C)O2,-2.55% (active),1.87% (active),15.7%,15.1%,7.16% (active),11.3%,30.8%,23.6%
